TDP1 cell noCPT = qHTS for Inhibitors of human tyrosyl-DNA phosphodiesterase 1 (TDP1): qHTS in cells in absence of CPT. DT40 Tdp1-/- hTDP1 cells, no CPT, ATP luminescence, 48 h. Potency, µM (top dose mostly 46.2 µM), inactives show at the highest dose activity change, negative = growth inhibition, hits mostly inhibitors. 15% of 420,000 active. AID 686978, 2013; further: potency means the concentration at half of the fitted maximal effect; on the % scale 0 is the no-effect control and ±100 the full control effect; nearly all actives have a fitted effect of over 55% in size
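Cells were dispensed at 400 per well, compounds added by pin tool, plates incubated ≥48 hr at 37 °C, then CellTiter-Glo added for 30 min at room temperature before luminescence reading. Line: DT40 Tdp1-/- complemented with hTDP1; camptothecin omitted.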
Chronic BCR inh = qHTS Assay to Find Inhibitors of Chronic Active B-Cell Receptor Signaling. 0.05% of 340,000 active. ABC-DLBCL IkBa-CBG/CBR reporter, luminescence ratio, 4 h. Potency, µM (doses to about 46.1 µM), without a hit: top-dose activity change, negative = inhibition, most hits filed as inhibitors; active means well fitted inhibition curve with a large enough effect in the signal ratio, with a control signal flat, not every such curve was filed as active; inconclusive means small, poorly fitted or top-dose-only effect, or effect the other way, or a change in a side signal; the % refers to the signal ratio;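 further: potency means the concentration at half of the fitted maximal effect; plate controls were basal doxycycline-induced cells for no effect and cells given 10 µM MG132 for full effect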
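TMD8 ABC-DLBCL cells carrying doxycycline-inducible green luciferase fused to IkappaBalpha plus unfused red luciferase were exposed to compounds (up to 46 uM) for 4 hrs at 37C. Activity came from the overlap-corrected green/red luminescence ratio.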
IL1B secr inh = qHTS for Inhibitors of Inflammasome Signaling: IL-1-beta AlphaLISA Primary Screen; AID 743279, 2014; THP-1 LPS/ATP IL-1B secretion, AlphaLISA, 16 h; active compounds read low; activity change, % at 57.5 µM; 4.7% of 360,000 active; in the data active means activity change below about -50%; inconclusive means mostly about -30% to -49%; further: on the % scale 0 is the no-effect control and ±100 the full control effect
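Secreted IL-1B measured by AlphaLISA bead assay after 16 h compound exposure of THP-1 cells; compounds (final up to 57.5 uM) added 1 h before LPS (250 ng/mL) and ATP (1.25 mM) stimulation; lower signal means less secretion.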
SW480 rerep = A quantitative high throughput screen for small molecules that induce DNA re-replication in SW480 colon adenocarcinoma cells | Potency, µM (series often up to 46.1 µM), for the others: top-dose re-replication activation, actives largely listed as activators | 1.8% of 340,000 active | AID 624297, 2012 | SW480 DNA re-replication, Hoechst DNA content imaging, 48 h; further: potency means the concentration at half of the fitted maximal effect; % of control where 0% means no effect; nearly all actives have a fitted effect of over 55% in size
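Quantitative HTS format with DMSO vehicle controls; 48 hr drug incubation at 37 C, then 40 min Hoechst staining and scanning imager measurement at 405 nm excitation.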
DT40 TDP1 CPT = qHTS for Inhibitors of human tyrosyl-DNA phosphodiesterase 1 (TDP1): qHTS in cells in presence of CPT | chicken DT40 Tdp1-/-;hTDP1 cells + 20 nM CPT, ATP luminescence, 48 h | Potency, µM (series often up to 46.2 µM), without a hit: at the highest dose activity change, negative = growth inhibition, actives largely listed as inhibitors | 12% of 420,000 active | AID 686979, 2013; further: potency means the concentration at half of the fitted maximal effect; on the % scale 0 is the no-effect control and ±100 the full control effect; nearly all actives have a fitted effect of over 55% in size
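Cell growth measured by CellTiter-Glo luminescence after a minimum 48 h, 37 C compound exposure with 20 nM CPT in Tdp1-knockout DT40 cells stably expressing hTDP1, seeded 400/well; qHTS titration format.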
MCF10A rerep = A quantitative high throughput screen for small molecules that induce DNA re-replication in MCF 10a normal breast cells | MCF 10A DNA re-replication, Hoechst nuclear intensity, 48 h | Potency, µM (doses to about 46.1 µM), for the others: at the top dose activity, positive = re-replication, actives largely listed as activators | 2.9% of 350,000 active | AID 624296, 2012; further: potency means the concentration at half of the fitted maximal effect; % of control where 0% means no effect; nearly all actives have a fitted effect of over 50% in size
Starred values were filed as active, the others as inactive. A selection: hits, their analogues and other compounds. The true share with any hit is near 19%. Unless noted, the call rests on the fitted dose curve; in most records, active means well fitted curve in the direction sought with a large enough effect; inconclusive means small, poorly fitted or top-dose-only effect, or another doubt; inactive means no such curve, though single readings can be large; an effect the other way counts as inactive or inconclusive.

Results for CN(C)c1ncc2nc(-c3ccc(Cl)cc3)c(=O)n(C[C@H]3CCCO3)c2n1 ?
TDP1 cell noCPT: 16%; DT40 TDP1 CPT: 9%

Results for O=C(/C=C/c1c(Cl)cccc1Cl)Nc1ccncc1 ?
TDP1 cell noCPT: 21µM*; Chronic BCR inh: -17%; IL1B secr inh: -60*; SW480 rerep: -4%; DT40 TDP1 CPT: inconclusive; MCF10A rerep: 14%

Results for CCCNc1nc2c(c(=O)n(C)c(=O)n2C)n1CCC(C)C ?
TDP1 cell noCPT: 16µM*; Chronic BCR inh: inconclusive; IL1B secr inh: -15; SW480 rerep: -7%; DT40 TDP1 CPT: 16µM*; MCF10A rerep: -3%

Results for CN[C@H]1C[C@H]2c3[nH]c4ccc(-c5ccc(OC)cc5)cc4c3CCN2C(=O)[C@H]1[C@H](C)O ?
TDP1 cell noCPT: 3.3µM*; IL1B secr inh: inconclusive; DT40 TDP1 CPT: 2.6µM*

What do the screens show for `Cc1cccn2c(=O)c3cc(S(=O)(=O)c4ccccc4)c(=N)n(Cc4cccnc4)c3nc12`?
TDP1 cell noCPT: 23µM*; Chronic BCR inh: -1%; IL1B secr inh: 3; SW480 rerep: inconclusive; DT40 TDP1 CPT: -28%; MCF10A rerep: 18%

How did COC(=O)c1sc(NC(=S)NNC(=O)c2c(Br)c(C)nn2C)c(C(=O)OC)c1C do in these assays?
TDP1 cell noCPT: -11%; Chronic BCR inh: 2%; IL1B secr inh: 19; SW480 rerep: 24%; DT40 TDP1 CPT: -7%; MCF10A rerep: 0%

Results for CCOC(=O)c1ccc(NC(=O)c2cc(C)nc3ccccc23)cc1 ?
TDP1 cell noCPT: 4%; Chronic BCR inh: 2%; IL1B secr inh: -5; SW480 rerep: -1%; DT40 TDP1 CPT: 18%; MCF10A rerep: inconclusive

What do the screens show for `COc1ccc(C(=O)NCC(c2ccc3c(c2)OCO3)N2CCOCC2)cc1` (configuration not stated)?
TDP1 cell noCPT: inconclusive; Chronic BCR inh: -1%; DT40 TDP1 CPT: inconclusive

Results for COc1cc2c(cc1OC)CN(C(=O)/C=C/c1cccs1)CC2 ?
TDP1 cell noCPT: 1µM*; Chronic BCR inh: inconclusive; IL1B secr inh: 0; SW480 rerep: 13µM*; DT40 TDP1 CPT: 1.5µM*; MCF10A rerep: 4.1µM*

Results for CCCOc1cc(C)c(Cl)cc1S(=O)(=O)N(CC)CC ?
TDP1 cell noCPT: inconclusive; Chronic BCR inh: -10%; IL1B secr inh: -18; SW480 rerep: -3%; DT40 TDP1 CPT: 18µM*; MCF10A rerep: 3%

How did Cc1ccc(NC(=O)C(C)OC(=O)c2cc(=O)[nH]c3ccccc23)cc1S(=O)(=O)N1CCOCC1 (configuration not stated) do in these assays?
TDP1 cell noCPT: 8%; IL1B secr inh: 27; SW480 rerep: -3%; DT40 TDP1 CPT: 2%; MCF10A rerep: 0%

Results for C/C(=N\NC(N)=O)c1cccc(Cl)c1 ?
TDP1 cell noCPT: -21%; Chronic BCR inh: 0%; IL1B secr inh: -7; SW480 rerep: 17%; DT40 TDP1 CPT: inconclusive; MCF10A rerep: 3%

Results for CCn1cc(S(=O)(=O)c2ccc(C)cc2)c(=O)c2cc(F)c(N3CCCCCC3)cc21 ?
TDP1 cell noCPT: 18µM*; DT40 TDP1 CPT: 16µM*

What do the screens show for `CC(=O)Nc1cccc(/C(C)=N/NC(=O)c2cccc(S(=O)(=O)N3CCCC3)c2)c1`?
TDP1 cell noCPT: inconclusive; IL1B secr inh: 2; DT40 TDP1 CPT: -27%

What do the screens show for `O=C(O)C1C(c2ccccc2)c2ccccc2C(O)C1CO` (configuration not stated)?
TDP1 cell noCPT: inconclusive; IL1B secr inh: -15; SW480 rerep: inconclusive; DT40 TDP1 CPT: -4%; MCF10A rerep: inconclusive

Results for Cc1ccc(-n2c(SCC(N)=O)nc3c([nH]c4ccccc43)c2=O)cc1 ?
TDP1 cell noCPT: 26µM*; Chronic BCR inh: inconclusive; IL1B secr inh: 23; SW480 rerep: -5%; DT40 TDP1 CPT: 15µM*; MCF10A rerep: 2%

How did CC[C@@H](C)[C@@H]1CN([C@@H](C)CN2CCC[C@H]2CN2C(N)=NC[C@H]2CC(C)C)C(=N)N1CCCC1CCCC1 do in these assays?
TDP1 cell noCPT: 23µM*; Chronic BCR inh: -1%; IL1B secr inh: inconclusive; SW480 rerep: 3%; DT40 TDP1 CPT: inconclusive; MCF10A rerep: 1%

How did Cc1c(CCC(=O)NCCCn2ccnc2)c(=O)oc2c(C)c3occ(C(C)(C)C)c3cc12 do in these assays?
TDP1 cell noCPT: 21µM*; Chronic BCR inh: inconclusive; IL1B secr inh: -97*; SW480 rerep: 21µM*; DT40 TDP1 CPT: inconclusive; MCF10A rerep: inconclusive

What do the screens show for `O=C1c2ccccc2NC(c2cn[nH]c2-c2ccc(Cl)cc2)N1O` (configuration not stated)?
TDP1 cell noCPT: 16µM*; Chronic BCR inh: inconclusive; IL1B secr inh: 2; SW480 rerep: -698%; DT40 TDP1 CPT: 16µM*; MCF10A rerep: 25%

Results for COc1cc(OC)cc(C2=Cc3ccccc3C(CC(=O)c3ccco3)N2c2ccc(-c3ccc(C(N)=O)cc3)cc2)c1 (configuration not stated) ?
TDP1 cell noCPT: inconclusive; IL1B secr inh: -13; DT40 TDP1 CPT: inconclusive

How did CCOC(=O)c1cnc2c(C)cccc2c1NCc1ccco1 do in these assays?
TDP1 cell noCPT: -19%; Chronic BCR inh: 14%; IL1B secr inh: -19; SW480 rerep: -4%; DT40 TDP1 CPT: -25%; MCF10A rerep: -4%

Results for CCc1nc(-c2ccc(OC)c(OC)c2)cc2cc(OC)c(OC)cc12 ?
TDP1 cell noCPT: 21µM*; Chronic BCR inh: -21%; IL1B secr inh: -8; SW480 rerep: -3%; DT40 TDP1 CPT: 16µM*; MCF10A rerep: 7%

How did O=C1C=C(c2ccccc2)C[C@@H](c2ccc3c(c2)OCO3)C1 do in these assays?
TDP1 cell noCPT: -25%; Chronic BCR inh: 1%; IL1B secr inh: -23; SW480 rerep: -15%; DT40 TDP1 CPT: -15%; MCF10A rerep: 0%

How did COC(C(=O)Nc1ccnn1C1CCN(Cc2ccccn2)CC1)c1ccccc1 (configuration not stated) do in these assays?
TDP1 cell noCPT: -24%; Chronic BCR inh: inconclusive; IL1B secr inh: 3; SW480 rerep: -1%; DT40 TDP1 CPT: 1%; MCF10A rerep: 0%

Results for CCn1c(C(=O)OC)cc2c1ccn2-c1ccc(F)cc1 ?
TDP1 cell noCPT: 13µM*; Chronic BCR inh: inconclusive; IL1B secr inh: -21; SW480 rerep: inconclusive; DT40 TDP1 CPT: 18µM*; MCF10A rerep: 16%

From PubChem
